{"source": "the supplement of paper PMC8773631", "note": "Counter-ions that a name gives are not always drawn. ± gives the uncertainty stated by the source."}
{"tested_on": "NCC-MFS5-C1", "assay": "cell viability relative to DMSO control; higher = less growth inhibition", "conditions": "10 µM; treatment time: 3 days", "protocol": "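NCC-MFS5-C1 myxofibrosarcoma cells (1x10^4 per well, 384-well) were treated on day 2 with 10 µM of each drug. On day 5, viability was read by CCK-8 absorbance at 450 nm and normalised to the DMSO control (%), n = 2.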", "units": {"cell viability": "%"}}
{"smiles": "FC(F)(F)c1ccc(/C=C/c2nc(COc3ccc(CCCCn4ccnn4)cc3)co2)cc1", "note": "[Mubritinib (TAK 165)]", "cell viability": "96 ± 3.5"}
{"smiles": "COc1cccc2c1C(=O)c1c(O)c3c(c(O)c1C2=O)C[C@@](O)(C(C)=O)C[C@@H]3O[C@H]1C[C@H](N)[C@H](O)[C@H](C)O1", "note": "[Daunorubicin HCl]", "cell viability": "14.4 ± 6.7"}
{"smiles": "CC[C@H](Nc1ncnc2[nH]cnc12)c1nc2cccc(F)c2c(=O)n1-c1ccccc1", "note": "[CAL-101 (Idelalisib, GS-1101)]", "cell viability": "72.3 ± 6.2"}
{"smiles": "O=[n+]1c(CBr)c(CBr)n([O-])c2ccccc21", "note": "[Conoidin A]", "cell viability": "86.4 ± 1.1"}
{"smiles": "Cc1ccc(-n2[nH]c(C)c(N=Nc3cccc(-c4cccc(C(=O)O)c4)c3O)c2=O)cc1C", "note": "[Eltrombopag Olamine]", "cell viability": "111 ± 5.6"}
{"smiles": "COc1ccc(/C=C/C(=O)Nc2ccccc2C(=O)O)cc1OC", "note": "[Tranilast]", "cell viability": "80.2 ± 2.5"}
{"smiles": "Cc1ccc(NC(=O)c2ccc(CN3CCN(C)CC3)cc2)cc1Nc1nccc(-c2cccnc2)n1", "note": "[Imatinib Mesylate (STI571)]", "cell viability": "69.6 ± 1.4"}
{"smiles": "Nc1cccc2c1C(=O)N(C1CCC(=O)NC1=O)C2=O", "note": "(stereo not given) [Pomalidomide]", "cell viability": "97.7 ± 6.4"}
{"smiles": "O=P(O)(O)C(O)(Cn1ccnc1)P(=O)(O)O", "note": "[Zoledronic Acid]", "cell viability": "84.5 ± 7.6"}
{"smiles": "S=C(NCc1ccc2c(c1)OCO2)N1CCN(c2ncnc3c2oc2ccccc23)CC1", "note": "[Amuvatinib (MP-470)]", "cell viability": "86.1 ± 9"}
{"smiles": "COc1ccc2c(c1OC)C(=O)O[C@@H]2[C@H]1c2c(cc3c(c2OC)OCO3)CCN1C", "note": "[Noscapine HCl]", "cell viability": "75.82 ± 0.21"}
{"smiles": "CC(=O)O[C@H]1C(=O)[C@@]2(C)[C@H]([C@H](OC(=O)c3ccccc3)[C@]3(O)C[C@H](OC(=O)[C@H](O)[C@@H](NC(=O)c4ccccc4)c4ccccc4)C(C)=C1C3(C)C)[C@]1(OC(C)=O)CO[C@@H]1C[C@@H]2O", "note": "[Paclitaxel]", "cell viability": "53.9 ± 3.3"}
{"smiles": "Fc1ccc(C(c2ccc(F)cc2)N2CCN(C/C=C/c3ccccc3)CC2)cc1", "note": "[Flunarizine 2HCl]", "cell viability": "114 ± 12"}
{"smiles": "C[C@@H](CN1CC(=O)NC(=O)C1)N1CC(=O)NC(=O)C1", "note": "[Dexrazoxane]", "cell viability": "122.6 ± 1.1"}
{"smiles": "Nc1ncn([C@H]2C[C@H](O)[C@@H](CO)O2)c(=O)n1", "note": "[Decitabine]", "cell viability": "134 ± 7.4"}
{"smiles": "CS(=O)(=O)OCCCCOS(C)(=O)=O", "note": "[Busulfan]", "cell viability": 83.3}
{"smiles": "COC(=O)c1ccc2c(C(=Nc3ccc(N(C)C(=O)CN4CCN(C)CC4)cc3)c3ccccc3)c(O)[nH]c2c1", "note": "[Nintedanib (BIBF 1120)]", "cell viability": "39.1 ± 0.64"}
{"smiles": "CC(=O)O[C@]1(C(C)=O)CC[C@H]2[C@@H]3C=C(C)C4=CC(=O)CC[C@]4(C)[C@H]3CC[C@@]21C", "note": "[Megestrol Acetate]", "cell viability": "93.9 ± 4"}
{"smiles": "O=C(c1ccc(OCCN2CCCCC2)cc1)c1c(-c2ccc(O)cc2)sc2cc(O)ccc12", "note": "[Raloxifene HCl]", "cell viability": "85 ± 1"}
{"smiles": "CCOC(=O)[C@H](CCc1ccccc1)N[C@H]1CS[C@H](c2cccs2)CN(CC(=O)O)C1=O", "note": "[Temocapril HCl]", "cell viability": "86 ± 1.2"}
{"smiles": "COc1cc([C@@H]2c3cc4c(cc3[C@@H](O[C@@H]3O[C@@H]5CO[C@@H](C)O[C@H]5[C@H](O)[C@H]3O)[C@H]3COC(=O)[C@H]23)OCO4)cc(OC)c1O", "note": "[Etoposide]", "cell viability": "74.3 ± 9"}
{"smiles": "C=CC(=O)N1CCC(Oc2cc3c(Nc4ccc(Cl)c(Cl)c4F)ncnc3cc2OC)CC1", "note": "[Poziotinib (HM781-36B)]", "cell viability": "68.6 ± 1"}
{"smiles": "Nc1ccn([C@@H]2O[C@H](CO)[C@@H](O)C2(F)F)c(=O)n1", "note": "[Gemcitabine]", "cell viability": "91 ± 2.9"}
{"smiles": "S=c1[nH]cnc2nc[nH]c12", "note": "[Mercaptopurine (6-MP)]", "cell viability": "93.5 ± 3"}
{"smiles": "COc1cc2nccc(Oc3ccc(NC(=O)C4(C(=O)Nc5ccc(F)cc5)CC4)cc3)c2cc1OC", "note": "[Cabozantinib malate (XL184)]", "cell viability": "67.2 ± 21"}
{"smiles": "Cc1ccc(-c2cc(C(F)(F)F)nn2-c2ccc(S(N)(=O)=O)cc2)cc1", "note": "[Celecoxib]", "cell viability": "72.1 ± 10"}
{"smiles": "CC(C)C(=O)Nc1ccc([N+](=O)[O-])c(C(F)(F)F)c1", "note": "[Flutamide]", "cell viability": "78.3 ± 6"}
{"smiles": "O=C1c2c(O)ccc(O)c2C(=O)c2c(NCCNCCO)ccc(NCCNCCO)c21", "note": "[Mitoxantrone 2HCl]", "cell viability": "-0.766 ± 0.85"}
{"smiles": "COC(=O)C[C@](O)(CCCC(C)(C)O)C(=O)O[C@@H]1C(OC)=C[C@]23CCCN2CCc2cc4c(cc2[C@H]13)OCO4", "note": "[Homoharringtonine]", "cell viability": "54 ± 5.4"}
{"smiles": "CO[C@@]12[C@H](COC(N)=O)C3=C(C(=O)C(C)=C(N)C3=O)N1C[C@@H]1N[C@@H]12", "note": "[Mitomycin C]", "cell viability": "41.7 ± 3.7"}
{"smiles": "COc1cc(Nc2c(C#N)cnc3cc(OCCCN4CCN(C)CC4)c(OC)cc23)c(Cl)cc1Cl", "note": "[Bosutinib (SKI-606)]", "cell viability": "22.1 ± 0.85"}
{"smiles": "CC(=O)[C@]1(O)Cc2c(O)c3c(c(O)c2[C@@H](O[C@H]2C[C@H](N)[C@H](O)[C@H](C)O2)C1)C(=O)c1ccccc1C3=O", "note": "[Idarubicin HCl]", "cell viability": "0.409 ± 0.53"}
{"smiles": "CCN(CC)CCNC(=O)c1c(C)[nH]c(/C=C2\\C(=O)Nc3ccc(F)cc32)c1C", "note": "[Sunitinib Malate]", "cell viability": "7.73 ± 5.5"}
{"smiles": "Nc1nc(Cl)nc2c1ncn2[C@H]1C[C@H](O)[C@@H](CO)O1", "note": "[Cladribine]", "cell viability": "80 ± 9.5"}
{"smiles": "Oc1ncnc2[nH]ncc12", "note": "[Allopurinol]", "cell viability": "86.2 ± 18"}
{"smiles": "Cc1cn(-c2cc(NC(=O)c3ccc(C)c(Nc4nccc(-c5cccnc5)n4)c3)cc(C(F)(F)F)c2)cn1", "note": "[Nilotinib (AMN-107)]", "cell viability": "57.2 ± 3.6"}
{"smiles": "Cc1nc(Nc2ncc(C(=O)Nc3c(C)cccc3Cl)s2)cc(N2CCN(CCO)CC2)n1", "note": "[Dasatinib Monohydrate]", "cell viability": "60.9 ± 3.2"}
{"smiles": "COc1cc2/c(=N/c3ccc(Br)cc3F)nc[nH]c2cc1OCC1CCN(C)CC1", "note": "[Vandetanib (ZD6474)]", "cell viability": "52.5 ± 2.8"}
{"smiles": "C/C(=C\\c1csc(C)n1)[C@@H]1C[C@@H]2O[C@]2(C)CCC[C@H](C)[C@H](O)[C@@H](C)C(=O)C(C)(C)[C@@H](O)CC(=O)N1", "cell viability": "51.24 ± 0.45"}
{"smiles": "N=C(N)NC(=N)N1CCOCC1", "note": "[Moroxydine HCl]", "cell viability": "91.2 ± 3.7"}
